About 79,000 compounds went through this panel and 15% of them were active in at least one assay; those are over-represented in the sample as a whole. Values without a mark were called inactive. The source made the active and inactive calls. Rule as the data show it: active = growth inhibition above about 70%; inactive = the rest.
Legend:
[1] = NCI Yeast Anticancer Drug Screen. Data for the rad50 strain (AID 155);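 also: 0% = growth of vehicle-only cultures of the same strain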; conditions: S. cerevisiae rad50 strain growth inhibition; at 50.0 µM; hits give high values
In short: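 Growth of the mutant yeast was measured after compound exposure and referenced to vehicle-treated cultures.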

[2] = NCI Yeast Anticancer Drug Screen. Data for the mec2-1 strain (AID 157); conditions: S. cerevisiae mec2-1 strain, at 50.0 µM, hits give high values
In short: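 Readout is yeast growth inhibition, normalised to vehicle-treated controls, in the mec2-1 strain exposed to compound.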

[3] = NCI Yeast Anticancer Drug Screen. Data for the sgs1 mgt1 strain (AID 161);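 also: 0% = growth of cultures given vehicle only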; conditions: S. cerevisiae sgs1 mgt1 strain, at 50.0 µM, hits give high values
In short: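 Percent growth inhibition was derived by comparing compound-exposed mutant yeast with vehicle-exposed cultures. The strain carries alterations in DNA damage repair.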

[4] = NCI Yeast Anticancer Drug Screen. Data for the cln2 rad14 strain (AID 165);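 also: 0% = growth equal to vehicle treated cultures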; conditions: S. cerevisiae cln2 rad14 strain, at 50.0 µM, hits give high values
In short: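 Relative to vehicle controls, growth inhibition of compound-treated cln2 rad14 yeast was recorded.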

[5] = NCI Yeast Anticancer Drug Screen. Data for the bub3 strain (AID 167); conditions: S. cerevisiae bub3 mutant strain, at 50.0 µM, hits give high values
In short: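 Whole-cell yeast assay. The mutant strain was incubated with compounds, and growth inhibition was determined by comparison with vehicle-treated cells.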

[6] = NCI Yeast Anticancer Drug Screen. Data for the mlh1 rad18 strain (AID 175); conditions: S. cerevisiae mlh1 rad18 strain growth inhibition; at 50.0 µM; hits give high values
In short: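 Test agents were incubated with a yeast strain of defined genotype (DNA damage repair defect). Inhibition of growth was derived by comparison with vehicle-exposed cultures.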

SMILES	growth inhibition [1]	growth inhibition [2]	growth inhibition [3]	growth inhibition [4]	growth inhibition [5]	growth inhibition [6]
c1ccc(Cc2ccccc2)cc1	12.8%	39.2%	-21.8%	1.5%	-1.1%	
CC1(C)N=C(N)N=C(N)N1c1cccc(Br)c1	-14.3%	-14.4%	-13.1%	7.15%	-0.95%	2.3%
COc1cc(C(=O)NC(=S)Nc2ccc3ccccc3c2)cc(OC)c1OC	11.3%	2.6%	6.25%	-6.15%	-3.4%	
CC(C)=C(NC(=O)c1ccccc1)C(=O)O	14.1%	0.35%	-5.25%	22%	-2.7%	
CN(C)c1ccc2oc(=O)c3ccccc3c2c1	6.05%	7.55%	1.55%	-2%	0.5%	
CSC[C@H](NC(=O)COc1cccc2cnccc12)C(=O)NC(Cc1ccccc1)C(O)C(=O)N1CSC[C@H]1C(=O)NC(C)(C)C (stereo partly drawn)	-34.3%	-17.2%	-28.9%	17.6%	2.3%	-51.4%
CC(C)(C)n1nc(C2CC2)c(Br)c1NC(=O)c1ccccc1F	-6.6%	-12.2%	8.7%	3.25%	5.55%	10.9%
c1ccc2c(N3CCCCC3)ncnc2c1	0.85%	-1%	-4.65%	4.8%		
N#Cc1ccc(OC(=O)Nc2ccc(Cl)c(Cl)c2)cc1	-7.65%	-4.4%	20.9%	8.35%	9.95%	
CCOC(=O)C1OC1c1ccccc1 (stereo not drawn)	24.5%	-6.45%	-2.3%	-4.5%	-3.9%	
NC(=O)c1ccc(N=C(N)N=C(N)N)cc1	7.3%	-15.6%	-20%	-36.2%	-11.8%	
Cn1cnc2nc(Cl)nc(Cl)c21	13.1%	23%	10.7%	-0.05%	27.1%	
O=c1[nH][nH]c(=O)c2cc([N+](=O)[O-])ccc12	32.9%	11.6%	1.7%	-67.7%	-15%	
CC(C)C1CCCCC1O (stereo not drawn)	-9.15%	-9.1%	-11.5%	-35.5%	-1.4%	
CCc1nc(N)nc(N)c1-c1ccc(Cl)cc1	-9.9%	2.9%	-4.45%	-42.5%		
COC(=O)/C=C1\Sc2cc(F)ccc2NC1=O	-12.9%	2.45%	13.9%	-44.2%	-8.5%	-6.55%
O=C(CCl)N1CCN(C/C=C/c2ccccc2)CC1	8.15%	-0.05%	19.1%	-3.95%	39.9%	
COc1ccc(/C(C#N)=C2C=C/C(=N/O)c3ccccc3\2)cc1	-5.15%	14.6%	8.75%	-22.2%	9.25%	
COc1ccc(-c2cc(-c3cc(-c4ccc(OC)cc4)nc(N)n3)nc(N)n2)cc1	-13%	4.45%	-20.8%	-2.65%	-2.65%	9.8%
O=c1cc(-c2ccccc2)[nH]c2c1CCCC2	-17.8%	-21.4%	-12.2%	-23.8%	0.95%	
CC1SC(N)=NC1=O (stereo not drawn)	12.8%	-6.7%	0.25%	-2.15%	-7.5%	
O=C(O)c1cccc([N+](=O)[O-])c1	-28%	-8%	-21.8%	-27.1%	-23.1%	
O=[N+]([O-])c1ccccc1S(=O)c1ccccc1[N+](=O)[O-]	16.1%	21.6%	34.3%	20.9%	39.2%	
COc1ccc2c(NCCCCCCCCNc3c4ccccc4nc4cc(OC)ccc34)c3ccccc3nc2c1	90.8% (active)	91.4% (active)	91.8% (active)	89.3% (active)	90.8% (active)	

SMILES	growth inhibition [1]	growth inhibition [2]	growth inhibition [3]	growth inhibition [4]	growth inhibition [5]	growth inhibition [6]
CCCCOC(OCCCC)c1ccccc1	-26.5%	-9.5%	20.7%	-18.6%	-1.8%	
CC(=O)OC(OC(C)=O)C1CCCO1 (stereo not drawn)	-5.75%	-21.6%	-2.1%	17.1%	-2.95%	1.1%
O=C(O)CSCSCC(=O)O	1.45%	-26.4%	-8.8%	20.2%	4.8%	
Cc1ccc(C(O)C2CC2)cc1 (stereo not drawn)	-24.2%	-38.6%	-23.1%	11.4%		
O=C(Nc1cc(-c2ccccc2)[nH]n1)c1ccc(Cl)cc1	-5.35%	-21.1%	6.05%	-1%	-7.15%	
CC(=O)OCC1CCCO1 (stereo not drawn)	-24.9%	-9.45%	-21.1%	-44.1%	19.6%	
O=C1OC(c2ccc(F)cc2)CC1CN1CCOCC1 (stereo not drawn)	0.45%	12.6%	30.6%	27.3%	24.3%	38.5%
Cc1ccc(Cl)cc1N1C(=O)CC(Sc2ccccc2N)C1=O (stereo not drawn)	21.9%	-2.8%	28.4%	8.65%	30.8%	20.2%
Nc1ccc(NC(=O)c2cccc(N)c2)cc1	15.2%	3.5%	6.4%	-7.8%	19.2%	
Nc1nc(OCc2ccccc2)c2[nH]cnc2n1	-15.3%	-0.15%	-48.1%	-29.2%		
COc1cc(OC)c2ccc(=O)oc2c1	27.2%	8.4%	16.1%	6.75%	38.5%	
CC(=O)OCC1=CC2OC(=O)C3=COC(OC4OC(CO)C(O)C(O)C4O)C1C32 (stereo not drawn)	11.6%	-3.55%	10.3%	13.4%	16.6%	
CCCOC(=O)C(O)c1ccccc1 (stereo not drawn)	16.2%	-6.25%	-5.5%	-24.1%		
CCCC(=O)c1cc(C)ccc1OC	-2.15%	0.15%	-9.85%	-22.6%	6.6%	
COc1ccc(C(O)c2ccccc2)cc1 (stereo not drawn)	2.2%	-17.4%	-34.9%	-50.2%	-28.1%	-15.2%
CCOC(=O)CCCC(=O)OCC	20.8%	-8.1%	1.65%	7.7%	22.8%	19.6%
COc1ccc(C(C)C=O)cc1 (stereo not drawn)	5.55%	-14.8%	-30.3%	-51.5%	-27.9%	2.3%
COc1cc2nn(-c3ccccc3N)nc2cc1OC	19.4%	36.6%	48.2%	14.7%	52.2%	29.9%
CC1(C)S(=O)(=O)OCCOS1(=O)=O	-25.4%	16.6%	6.75%	-20.5%	7.35%	0.15%
COc1cc([C@@H]2c3cc4c(cc3[C@H](O)[C@H]3COC(=O)[C@H]23)OCO4)cc(OC)c1OC	-4.8%	-8.55%	9.05%	5.1%	3.6%	9%
CC(=O)c1ccc(N=C(C#N)C2=C(O)c3ccccc3C2=O)cc1	15.7%	-12.4%	25.8%	14.2%	10.9%	13.3%
CC(=O)N(C)c1ccc([N+](=O)[O-])cc1	21.8%	-5.6%	21.2%	26.2%	24.4%	1.3%
Cc1cc(C(O)(c2ccc(Nc3ccccc3)cc2)c2ccc(Nc3ccc(S(=O)(=O)O)cc3)cc2)ccc1N (stereo not drawn)	-44.5%	-46%	-9.6%	-16.1%	-36.6%	-34.6%
Nc1ccc(CC(=O)O)c(N)c1	0.55%	-7.8%	-4.6%	-6.25%	4.6%	-0.4%

Source: PubChem BioAssay (NCI)
